Shown are actives, neighbours in structure and some others; about 6.5% of the full set was active somewhere.
Lassa entry inh – qHTS for Inhibitors of binding or entry into cells for Lassa Virus; Lassa virus pseudotype entry inhibition, cell reporter; Potency, µM (highest dose often 37.9 µM), for inactives: at the highest dose activity change, negative = inhibition, usual class: inhibitors; 300,000 tested, 1.2% active; calls by dose curve; tested in HEK293 cells; note: potency is the fitted concentration of half-maximal effect; nearly all actives have a fitted effect of over 50% in size
VACV Venus inh – qHTS for Stage-Specific Inhibitors of Vaccinia Orthopoxvirus: Venus Reporter Primary qHTS | Vaccinia virus Venus reporter expression, fluorescence | Potency, µM (doses to about 36.5 µM), inactives show top-dose activity change, negative = inhibition, usual class: inhibitors | 330,000 tested, 0.46% active; calls by dose curve; tested in A549 cells; note: potency is the fitted concentration of half-maximal effect; nearly all actives have a fitted effect of over 30% in size
HCMV inh – qHTS Assay for inhibitors of the human cytomegalovirus (HCMV) | 410,000 tested, 4.5% active | HFF cells, HCMV-luciferase reporter, 72 h; active compounds read low | activity change, negative = inhibition, % at 57.5 µM | AID 1259415, 2018; in the data active = activity change below about -60%; inconclusive = no clear call, values can overlap the other calls; inactive = above about -39%
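Steps: HFFs plated, 16 h 37C; compounds added; HCMV-luciferase added to MOI 1 PFU/cell; 72 h 37C; OneGlo reagent, 5 min room temperature; luminescence read, normalized to controls.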
Marburg entry inh – qHTS for inhibitors of binding or entry into cells for Marburg Virus. Marburg virus pseudotyped entry inhibition, cell reporter. Potency, µM (titrated, usually from 37.8 µM), inactives show at the highest dose activity change, negative = inhibition, most hits filed as inhibitors. 300,000 tested, 1.8% active; calls by dose curve; tested in HEK293 cells; note: potency is the fitted concentration of half-maximal effect
Vaccinia mCherry – qHTS for Stage-Specific Inhibitors of Vaccinia Orthopoxvirus: mCherry Reporter Primary qHTS | Potency, µM (series often up to 36.5 µM), for the others: at the highest dose activity change, negative = inhibition, usual class: inhibitors | Vaccinia virus mCherry reporter infection, fluorescence | 310,000 tested, 0.63% active; calls by dose curve; tested in A549 cells; note: potency is the fitted concentration of half-maximal effect; nearly all actives have a fitted effect of over 35% in size
FMDV antiviral – High Throughput Screening for Foot and Mouth Disease Virus Antivirals. FMDV antiviral cell-based qHTS. Potency, µM (doses to about 57.9 µM), for inactives: top-dose activity change, negative = inhibition, usual class: inhibitors. 410,000 tested, 1.2% active; calls by dose curve; tested in HEK293T cells; note: read-out not given here; potency is the fitted concentration of half-maximal effect; nearly all actives have a fitted effect of over 45% in size
An asterisk follows results filed as active; i = inactive; ? = inconclusive; . = not tested or not shown; [ ] = dose if it differs, or a comment. % is set by controls: 0 for no effect and ±100 for the full control effect.

SMILES | Lassa entry inh | VACV Venus inh | HCMV inh | Marburg entry inh | Vaccinia mCherry | FMDV antiviral
Cc1ccc2ccccc2[n+]1CCCS(=O)(=O)[O-] | 8% | 6% | 12 | 26%[46.1 µM] | 3% | 22%
Cc1csc(NC(=O)c2ccco2)n1 | -12% | -3% | -84* | ? | -8% | 21%
COCCCNC(=S)N1CCC(C(=O)c2ccc3c(c2)OCCO3)CC1 | -7%[46.1 µM] | -10% | -38 | -19%[46.1 µM] | i | -22%
O=C1NC2C3CC(c4ccccc43)C12 (stereo unspecified) | . | -11% | -70* | . | -3% | -22%
Cc1ccc(S(=O)(=O)NCCC2=CCCCC2)cc1C(N)=O | . | . | -75* | . | . | 11%
COC1=C(OC)C(Cl)=C(CC2C(=O)OC(C)(C)OC2=O)CC1 | . | . | . | -16%[46.1 µM] | . | .
Cc1cc(/C=c2/sc3nc4ccccc4n3c2=O)c(C)n1-c1ccccn1 | 0.21µM* | . | -101* | ? | . | 0.032µM*
COC(=O)c1ccccc1-c1ccc(/C=N/NC(=O)c2cc3ccccc3o2)o1 | -10% | -10% | -18 | 4% | i | -14%
C[C@@H](C(=O)NCc1ccc(S(C)(=O)=O)cc1)[C@H]1C[C@]1(C)[C@H](NC(=O)OCc1ccccc1)c1ccccc1 | ? | -12% | 18 | -40% | -25% | -21%
CCOc1cc(/C=N/NC(=O)Cn2nc([N+](=O)[O-])cc2C)cc(Br)c1OCc1ccccc1F | -12% | . | -96* | ? | . | 0%
S=C(N/N=C/c1ccc2ncccc2c1)Nc1cccnc1 | . | . | -71* | . | . | 14µM*
CCN(Cc1ccncc1)Cc1ccc2c(c1)CN(C(=O)c1cccc(-n3nc(C)cc3C)c1)CCO2 | . | -2% | . | . | -11% | -1%
COc1cccc(/C=C2\SC(=S)N(CCCC(=O)NC3=NCCS3)C2=O)c1 | . | . | -29 | . | . | -15%
CC1(C)CC(=O)C2=C(C1)OC1=C(C(=O)CC(C)(C)C1)C2c1ccc(O)c([N+](=O)[O-])c1 | . | . | 32 | . | . | 3%
CCCCn1c(SCC(=O)N2CCN(c3ccccc3)CC2)nc2ccsc2c1=O | 26%[14.3 µM] | -24% | . | ? | -23% | ?
CN(C)S(=O)(=O)c1cccc(NC(=O)c2cccc(NS(=O)(=O)c3ccccc3)c2)c1 | ? | -17% | -89* | ? | -22% | ?
O=C1c2ccccc2NC(c2ccc(-c3cccc([N+](=O)[O-])c3)o2)N1O (stereo unspecified) | ? | ? | -79* | ? | 13µM* | -13%
Cc1ccc(NCc2cccn2-c2nnc(N3CCC(C(=O)NCCc4ccc(Cl)cc4)CC3)s2)cc1 | . | ? | ? | 2%[46.1 µM] | ? | 0%
O=C1Nc2ccccc2[C@@]12O[C@H](COc1ccccc1)CC1=C2CCC1 | . | . | . | 10%[14.2 µM] | . | .
O=C(CSc1nnc(-c2c[nH]c3ccccc23)o1)N(Cc1ccccc1)c1ccc(F)cc1 | ? | ? | . | 18µM* | ? | .
Cc1nc(/N=C(\N)NC(=O)c2ccccc2)nc2ccccc12 | 1% | -4% | 41 | ? | i | 40%
COc1ccc(CCNC(=O)c2ccc3c(c2)N(Cc2ccc(F)cc2)CCS3)c(OC)c1 | -30%[46.1 µM] | -15% | -38 | 7.9µM* | -9% | -16%
Cc1cc(C(=O)NC(Cc2c[nH]c3ccccc23)C(=O)O)c(C)o1 (stereo unspecified) | 20% | 3% | 36 | 0% | -7% | 2%
O=C1N/C(=N\N=C\c2ccccn2)SC1Cc1cccc(SC(F)F)c1 (stereo unspecified) | ? | -10% | -99* | ? | -12% | -17%
CCOc1ccc(-c2ccc(NS(=O)(=O)c3cc(C)c(C)cc3C)cc2)nn1 | 12%[46.1 µM] | -17% | -77* | . | -2% | 39%
SMILES | Lassa entry inh | VACV Venus inh | HCMV inh | Marburg entry inh | Vaccinia mCherry | FMDV antiviral
CC1(C)CC(C(CC(=O)O)c2ccccc2)CCO1 (stereo unspecified) | 1% | 9% | -17 | -15% | -9% | .
O=C(CN1CCN(C(c2ccccc2)c2ccccc2)CC1)N1N=CCC1c1ccccc1 (stereo unspecified) | ? | -6% | -5 | 8.9µM* | -1% | -21%
CCOC(=O)c1ccc2ncc(C(=O)OCC)c(Nc3ccc(N4CCOCC4)cc3)c2c1 | ? | ? | ? | 7.9µM* | -26% | ?
O=C(Cn1ncc2c3ccccc3n(Cc3ccccc3)c2c1=O)NCCCN1CCCC1=O | -5%[46.1 µM] | -7% | -67* | 18%[46.1 µM] | i | -18%
c1ccc(Nc2c3c(nc4ccccc24)CCC3)cc1 | -38% | -5% | ? | ? | ? | ?
CCCn1c(SCC(=O)Nc2ccc(C(=O)Nc3ccccc3OC)cc2)n[nH]c1=O | -8% | -15% | -15 | 7%[46.1 µM] | -9% | 32µM*
O=C1NC(=O)C(=Cc2ccc(Sc3ccccc3)o2)C(=O)N1 | 10% | -2%[7.34 µM] | 124 | 2%[46.1 µM] | -28%[7.34 µM] | 22µM*
Cc1ccsc1/C=C/c1ccc2ccccc2n1 | 13µM* | -9% | 6 | ? | -18% | -27%
CC(C)(C)c1ccc(OCCOCCn2c(-c3ccc(Cl)cc3)nc3ccccc3c2=O)cc1 | ? | -12% | 5 | -24%[46.1 µM] | -2% | 0%
CCOc1ccc(CCNC(=O)COC(=O)c2c(C)nn(-c3ccccc3)c2C)cc1OCC | -17%[46.1 µM] | -9% | -99* | 0%[46.1 µM] | -5% | 6%
Cc1ccc(NC(=O)c2ncn(CCCNCC(C)c3ccccc3)n2)cc1C (stereo unspecified) | . | -19% | -22 | . | i | -29%
NC(Cc1ccc(N(CCCl)CCCl)cc1)C(=O)O (stereo unspecified) | 2.9µM* | -11% | . | 5.8µM* | i | 12%
O=C(Cn1cccn1)N1CCOc2c(cc(-c3ncc(C(F)(F)F)cc3Cl)cc2OCC2CCCO2)C1 (stereo unspecified) | . | -14% | . | . | i | -16%
CNC(=O)[C@H](Cc1c[nH]c2ccccc12)NC(=O)[C@@H](CC(=O)NO)CC(C)C | . | -4%[60.7 µM] | . | . | -15%[60.7 µM] | -7%
O=C(CSc1nncs1)Nc1nnc(-c2ccccc2)o1 | 0% | -19% | 15 | ? | -14% | 12%
Cc1ccc(/C=C2\CCC(C3CCCC3)C2=O)cc1 (stereo unspecified) | 0% | -4% | ? | ? | -8% | -5%
COc1cc(OC)c(NC(=O)c2ccc3nc(C(C)C)oc3c2)cc1Cl | -5%[46.1 µM] | -20% | -30 | . | i | 13µM*
O=C(CN1CCCCCCC1)N/N=C/c1ccc([N+](=O)[O-])o1 | ? | 10µM* | ? | ? | 11µM* | -9%
COC(=O)c1ccc(OC)c(CSc2nnc(COc3cccc(C)c3)o2)c1 | 0% | . | 49 | 16µM* | . | -23%
Cc1ccc(C(C)(C)C)c(OCCOCCN2CCCC2)c1 | ? | -11% | -10 | 12µM* | -23% | 7%

Assay outcomes deposited in PubChem by National Center for Advancing Translational Sciences (NCATS).
